Some test systems named below: T-47D breast; BT-549 breast; MDA-MB-435 melanoma; SW-620 colon; MCF7 breast; HCT-116 colon; HCC-2998 colon; KM12 colon.
Common to all, as to assay: NCI-60 one-dose screen, 48 h (100 = growth as untreated, 0 = no growth, -100 = all killed)
Conditions in all cases: 10 µM unless noted

The panel holds about 83,000 compounds, 20% with a hit somewhere; the sample as a whole holds those more often.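 In brief: 96-well plates, 48 h treatment, single concentration, percent growth endpoint.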 Values without a mark were called inactive. Calls of active or inactive are those of the source. Rule for the calls: active = growth percent below 10; inactive = the rest.

In the case of `Cc1cc(C)c2nc3nc(C)cc(C)c3c(N)c2c1`, the growth in the assay with T-47D breast was 37.8%; in the assay with BT-549 breast, 56.1%; in the assay with MDA-MB-435 melanoma, 29.5%; with SW-620 colon it was 16.2%; in the assay on MCF7 breast, 8.2% (active); in the assay on HCT-116 colon, 13.9%. In addition, the figures for the growth with HCC-2998 colon and with KM12 colon were 10.7% and 22.3%, respectively.
For `CSc1nc(NCc2ccccc2)c(C#N)c(-c2cccc([N+](=O)[O-])c2)n1`, the growth with T-47D breast is 82.8%; with BT-549 breast it was 95.8%; in the assay on MDA-MB-435 melanoma it was 99.4%; in the assay with SW-620 colon, 96.5%; in the assay with MCF7 breast it was 91.8%; in the assay with HCT-116 colon, 87.1%. Also, the growth in the assay with HCC-2998 colon was 107%; in the assay on KM12 colon, 98.2%.
On to `O=S(=O)(Nc1ccc(OC(F)F)cc1)c1ccc(-c2cnc(C3CC3)o2)cc1`, for which the growth in the assay on T-47D breast was 48.3%; in the assay on BT-549 breast, 63.4%; in the assay on MDA-MB-435 melanoma, 8.1% (active); with SW-620 colon, 35.2%; with MCF7 breast, 39.1%; in the assay with HCT-116 colon it was 65.4%. Besides, the growth in the assay with HCC-2998 colon is 80.5%; in the assay with KM12 colon, 74.1%.
Take `C#CCOc1ccc2ncnc(Nc3cccc(CNC(=O)C=C)c3)c2c1`: the growth is 87.9% [8.25 µM] in the assay on T-47D breast; 96.4% [8.25 µM] with BT-549 breast; 97.1% [8.25 µM] with MDA-MB-435 melanoma; 107% [8.25 µM] in the assay on SW-620 colon; 87% [8.25 µM] in the assay with MCF7 breast; 104% [8.25 µM] in the assay on HCT-116 colon. For the same compound, the growth is 106% [8.25 µM] in the assay with HCC-2998 colon and 109% [8.25 µM] in the assay with KM12 colon.
`CCOc1cc2ncc(C#N)c(Nc3ccc(OCc4cccc(F)c4)c(Cl)c3)c2cc1NC(=O)CCCCC1CCSS1` (stereo not drawn): the growth was 64.4% in the assay with T-47D breast; 98.5% in the assay on BT-549 breast; 99% in the assay with MDA-MB-435 melanoma; 99.4% with SW-620 colon; 58.8% in the assay with MCF7 breast; 75.6% with HCT-116 colon. Further, the growth in the assay on HCC-2998 colon is 105%; in the assay on KM12 colon, 82.8%.
On to `Nc1n[nH]c2ccc([C@@H]3Nc4ccc5cn[nH]c5c4[C@H]4C5CCC(C5)[C@@H]34)cc12` (stereo partly drawn), for which the growth is 57.5% in the assay on T-47D breast; 20.9% with BT-549 breast; -47.7% (active) in the assay on MDA-MB-435 melanoma; 19% in the assay on SW-620 colon; 15.2% with MCF7 breast; 12.9% in the assay with HCT-116 colon. Besides, the growth in the assay with HCC-2998 colon was 24.3%; with KM12 colon it was 17.6%.
Consider `COc1cc(C(=O)Oc2ccccc2OC(=O)c2cc(OC)c(OC)c(OC)c2)cc(OC)c1OC`, for which the growth in the assay with T-47D breast was 102%; in the assay with BT-549 breast it was 94%; with MDA-MB-435 melanoma, 103%; in the assay on SW-620 colon it was 109%; with MCF7 breast, 97.2%; in the assay on HCT-116 colon, 104%. In addition, the growth in the assay on HCC-2998 colon was 101%; in the assay on KM12 colon, 90.8%.
In the case of `COc1ccc(-c2nc3ccc(-c4nc5ccc(N6CCN(c7ccc(F)cc7)CC6)cc5[nH]4)cc3[nH]2)cc1OC`, the growth with T-47D breast was 43.8%; with BT-549 breast, 76.3%; with MDA-MB-435 melanoma, 90.1%; with SW-620 colon, 46.5%; with MCF7 breast, 9.99% (active); in the assay on HCT-116 colon, 11.2%. Besides, the growth in the assay on HCC-2998 colon is 95.1%; in the assay with KM12 colon, 95%.
`CCCCCC(=O)Oc1ccc(/C(=C(\C)c2ccc(OC)cc2)c2ccc(OCCN3CCCCC3)cc2)cc1`: the growth in the assay with T-47D breast is 34.8%; in the assay with BT-549 breast, 72.6%; in the assay on MDA-MB-435 melanoma, 62.6%; in the assay with SW-620 colon, 65.1%; in the assay on MCF7 breast it was 24.8%; with HCT-116 colon it was 53.2%. For the same compound, the growth with HCC-2998 colon was 66.7%; in the assay with KM12 colon, 52.8%.
Regarding `COc1ccc(C2CC(c3ccc4ccccc4c3)=NN2/C=C2\SC(=S)N(NC(=O)Cc3ccccc3Nc3c(Cl)cccc3Cl)C2=O)cc1` (stereo not drawn), the growth is 19.2% with T-47D breast; 30% in the assay on BT-549 breast; -49.8% (active) with MDA-MB-435 melanoma; 22.6% in the assay on SW-620 colon; 22.5% in the assay with MCF7 breast; 18.6% with HCT-116 colon. The figures for the growth in the assay on HCC-2998 colon and in the assay with KM12 colon were 31.2% and 16%, respectively.
`O=C1Nc2ccc(Br)cc2C12Oc1ccccc1C1CC(c3ccc(F)cc3)=NN12` (stereo not drawn): the growth is 85.9% with T-47D breast; 91.8% in the assay on BT-549 breast; 99.8% in the assay on MDA-MB-435 melanoma; 99% in the assay on SW-620 colon; 83.5% in the assay with MCF7 breast; 92.3% in the assay on HCT-116 colon. Further, the growth is 97.8% in the assay with HCC-2998 colon and 86.3% in the assay on KM12 colon.
For `CCN(CC)c1ccc(/C=N\NC(=O)/C=C/C=C/c2ccc3c(c2)OCO3)c(O)c1`, the growth in the assay with T-47D breast is 26.3%; in the assay on BT-549 breast, 51.8%; in the assay with MDA-MB-435 melanoma it was 48.9%; in the assay on SW-620 colon it was 32.3%; in the assay with MCF7 breast, 19.5%; in the assay with HCT-116 colon, 7.86% (active). The growth with HCC-2998 colon is 54%; in the assay with KM12 colon, 30.2%.
Take `Cn1cccc1-c1nc2c3c(ccc2[nH]1)C(=O)c1ccccc1C3=O`: the growth in the assay with T-47D breast was -18.8% (active); in the assay with BT-549 breast, 71.7%; in the assay on MDA-MB-435 melanoma it was 105%; in the assay with SW-620 colon, 105%; in the assay on MCF7 breast, 11.6%; in the assay with HCT-116 colon, 83.7%. The growth is 86.3% in the assay on HCC-2998 colon and 73.6% in the assay with KM12 colon.
For the compound `CCN=C1C=CC(=C(c2ccc(N)cc2)c2ccc(N(CC)CC)c(C)c2)C=C1`, the growth with T-47D breast was 1.14% (active); with BT-549 breast, -31.8% (active); with MDA-MB-435 melanoma, -41.2% (active); in the assay with SW-620 colon it was 4.24% (active); in the assay with MCF7 breast, -11.5% (active); in the assay with HCT-116 colon, -17.5% (active). The growth is -4.16% (active) with HCC-2998 colon and -88.4% (active) in the assay with KM12 colon.
On to `O=C1NC(=S)N[C@H]1CC(=O)n1cnc2ccccc21`, for which the growth in the assay with T-47D breast is 99.6%; with BT-549 breast, 102%; in the assay with MDA-MB-435 melanoma, 105%; with SW-620 colon it was 97.2%; with MCF7 breast, 68.7%; in the assay with HCT-116 colon, 104%. Also, the growth is 103% with HCC-2998 colon and 100% with KM12 colon.
Take `CCOc1cc2ncc(C#N)c(Nc3ccc(F)c(Cl)c3)c2cc1NC(=O)CC1CCSS1` (stereo not drawn): the growth in the assay on T-47D breast was -48.4% (active); in the assay with BT-549 breast, -25.3% (active); in the assay on MDA-MB-435 melanoma, -92.1% (active); with SW-620 colon, -49% (active); in the assay on MCF7 breast, -34.7% (active); in the assay on HCT-116 colon, -61.7% (active). The growth in the assay with HCC-2998 colon was -74% (active); with KM12 colon, -77.6% (active).

The record behind these values is PubChem BioAssay (NCI).
